FBW7 activator: FBW7 E3 ligase activators, primary screen, biochemical, AlphaScreen, human. F-box/WD repeat-containing protein 7 (Homo sapiens), Q969H0. AlphaScreen FBW7–phospho-cyclin E peptide binding, activator screen. normalized activity (activation), % at 26.1 µM. 650,000 tested, 0.13% active; in the data active = normalized activity above about 1.9%;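 note: purified mutant Fbw7 with reduced substrate affinity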
MITF inh: MITF inhibitors, primary screen, biochemical, AlphaScreen, human; Microphthalmia-associated transcription factor (Homo sapiens), O75030; AlphaScreen MITF homodimerization, bead proximity signal; inhibition, % at 2.6 µM; 650,000 tested, 0.91% active; in the data active = inhibition above about 50%
GPR151 activ: activators of human GPR151, primary screen, cell-based, PathHunter beta-arrestin, luminescence. PathHunter beta-arrestin GPR151 cells. activation, % at 11.2 µM. 650,000 tested, 1% active. AID 1508602, 2020; in the data active = activation above about 4.9%
Target sequence (Q8TDV0 whole entry, looked up): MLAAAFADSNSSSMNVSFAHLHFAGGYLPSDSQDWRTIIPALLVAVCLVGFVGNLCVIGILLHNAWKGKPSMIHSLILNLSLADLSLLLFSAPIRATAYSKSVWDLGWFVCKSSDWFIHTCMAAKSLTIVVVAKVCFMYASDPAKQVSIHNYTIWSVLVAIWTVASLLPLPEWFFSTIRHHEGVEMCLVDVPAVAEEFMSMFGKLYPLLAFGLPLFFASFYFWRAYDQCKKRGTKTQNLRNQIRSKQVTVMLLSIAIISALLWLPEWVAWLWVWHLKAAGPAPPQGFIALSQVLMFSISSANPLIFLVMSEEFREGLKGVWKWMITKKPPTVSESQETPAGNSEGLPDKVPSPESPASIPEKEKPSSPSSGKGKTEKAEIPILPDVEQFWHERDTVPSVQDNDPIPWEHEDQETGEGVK
TEAD-YAP inh: TEAD-YAP interaction inhibition, primary screen, TEAD-YAP interaction inhibitor project, luminescence, HEK-TIYL cells; TEAD-Gal4/YAP UAS-luciferase luminescence; inhibition, % at 9.12 µM; 640,000 tested, 1.4% active; AID 1259422, 2018; in the data active = inhibition above about 32%
Each line names hits and unclear results; the compound was inactive in the other large screens. Hits are enriched below; roughly 3.5% of the tested compounds scored in any of these assays.

O=C(NCc1ccccc1)c1ccc2c(c1)nc(SCc1cc(=O)n3ccccc3n1)n1c3ccccc3nc21	none
O=c1c2ccccc2cnn1-c1nc2ccccc2s1	TEAD-YAP inh 90
Cc1cc(NC(=O)CSc2nc3ccccc3c(=O)n2CCC(=O)N2CCCCC2)no1	none
O=Cc1cc([N+](=O)[O-])ccc1N1CCCCC1	none
CCc1ccc(N2CC(C(=O)NCC(C)(C)CNC(=O)C3CC(=O)N(c4ccc(CC)cc4)C3)CC2=O)cc1 (centres undefined)	FBW7 activator 4.5
CC(C)n1c(CN(C)Cc2ccccc2)nc2c1c(=O)n(C)c(=O)n2C	TEAD-YAP inh 49.6
CCOc1ccccc1N1CCN(Cc2cc(OC)c(OC)c(OC)c2)CC1	TEAD-YAP inh 41
CC(=O)N1N=C(c2c(-c3ccccc3)c3cc(Br)ccc3[nH]c2=O)CC1c1ccco1 (centres undefined)	none
Cc1nnc(SCC(=O)c2cc(C)n(CC3CCCO3)c2C)s1 (centres undefined)	TEAD-YAP inh 41
CSc1sccc1/C=N/NC(=O)C(NC(=O)c1ccccc1)=C(C)C	none
Cc1cc(C)c2c(n1)nn1c(NCc3ccco3)cc(C)nc21	FBW7 activator 253.8
Cc1[nH]n2c(=O)cc(C(C)(C)C)nc2c1-c1cccs1	TEAD-YAP inh 49.6
OC[C@@H]1CCCN1c1ccnc2c(-c3cccc(O)c3)cnn12	TEAD-YAP inh 100.2
Cc1sc2nc(SCC(=O)NC3CCCC3)nc(N)c2c1C	none
Cc1nc(N2CCC(C(=O)O)CC2)c2oc3ccccc3c2n1	none
Cc1cc(/C=C(\C#N)C(=O)OCC(=O)NCc2cccs2)c(C)n1CC(C)C	TEAD-YAP inh 49.1
COc1cccc(Nc2nc(N3CCN(C)CC3)nc3c2cnn3C)c1	TEAD-YAP inh 43
COC(=O)Cn1c(N2CCCCCC2)nc2c1c(=O)[nH]c(=O)n2C	none
CN1CCN(CCCOc2ccc3ccccc3c2Br)CC1	none
O=C(NC1CCN(S(=O)(=O)c2ccc(F)cc2)CC1)c1ccco1	none
CCN1C(=O)CC(C(=O)Nc2ccc(Br)cc2)SC1=Nc1ccc(OC)cc1 (centres undefined)	TEAD-YAP inh 34
CCOc1ccc(/C=C2/C(=O)ON=C2C)cc1Br	MITF inh 55
CN1CCN(c2ncccc2C(=O)Nc2cccc(C(F)(F)F)c2)CC1	none
O=C(NCCO)c1ccc(-n2ncc3cc(Nc4ccccc4Cl)ccc32)nc1	none
O=C(CCCCC(=O)Nc1ccc(F)cc1F)Nc1ccc(F)cc1F	none
CCOC(=O)c1ccc(N/N=C2/C(=O)C3(C)CCC2C3(C)C)cc1 (centres undefined)	none
CCc1ccc2oc(-c3cccc(NC(C)=O)c3)nc2c1	none
CN1CCC(O)(c2ccncc2)C(O)C1=O (centres undefined)	none
Cc1noc(C)c1CCC(=O)N1CCC(C(=O)Nc2cccc(-c3ccco3)c2)CC1	TEAD-YAP inh 34
COc1ccc(NC(=O)OCc2ccccc2)cc1	none
CC(=O)OC12CC3C(C1C(C)=NO2)C3(C)C (centres undefined)	none
CCCCCCC1OCC(C2OC(=O)C(O)=C2O)O1 (centres undefined)	none
Cc1n[nH]c(=O)nc1N/N=C/c1ccc(N(C)C)cc1	TEAD-YAP inh 55
CCOCCOC(=O)c1[nH]c2c(c1C)C(=O)CC(c1cc(OC)c(OC)c(OC)c1)C2 (centres undefined)	TEAD-YAP inh 42
O=C(Nc1ccc(I)cc1)c1cc([N+](=O)[O-])ccc1Cl	TEAD-YAP inh 38
Cc1ccc(/C=C/C(=O)c2ccc(N3CCOCC3)cc2)s1	TEAD-YAP inh 49
CC(C)n1cnc2c(NC3CCN(Cc4ccccc4)CC3)nc(Nc3ccncc3)nc21	TEAD-YAP inh 68.6
COc1ccc(OCC(O)Cn2c3ccccc3c3ccccc32)cc1 (centres undefined)	TEAD-YAP inh 45
Cc1cccc(NC(=O)C2CCN(c3ccc(-c4cccs4)nn3)CC2)n1	TEAD-YAP inh 55
O=C(Nc1cccc2cnccc12)c1cccc(S(=O)(=O)N2CCCCCC2)c1	TEAD-YAP inh 38
Cc1nn(Cc2ccc(C(=O)NNC(=O)c3ccc(F)cc3)cc2)c(C)c1Cl	none
Cc1cccc(Cn2c(NCc3ccco3)nc3c2c(=O)n(C)c(=O)n3C)c1	TEAD-YAP inh 45.8
N/C(=N\N=C\c1ccc(O)c(O)c1)SC1CC(=O)N(c2ccc(C(=O)O)cc2)C1=O (centres undefined)	MITF inh 82
COc1ccc(-c2cn3c(n2)sc2cc(C)ccc23)cc1	none
COc1ccc(C(=O)Nc2cc(C)ccc2O)c(OC)c1	none
CC(=O)c1cccc(NC(=O)c2oc3ccc4c(c3c2C)C(=O)CC(C)(C)O4)c1	TEAD-YAP inh 52
COc1cccc2cc(C(=O)Nc3ccccc3)c(=Nc3ccc(-c4nc5ccc(C)cc5s4)cc3)oc12	none
c1ccc(Nc2nc(Nc3cccnc3)nc3c2ncn3-c2ccccc2)cc1	TEAD-YAP inh 34
Cc1cccc(NC(=O)N2CCC(c3nnc(C4CC4)s3)CC2)c1	FBW7 activator 3.1
S=c1[nH]nc(-c2cccnc2)n1/N=C/c1cccc2ccccc12	none
COc1ccc(C(=O)c2ccc(Cl)c([N+](=O)[O-])c2)cc1	TEAD-YAP inh 62
O=C(CONC(=O)c1ccccc1)Nc1ccccc1OC(F)F	none
CN(C1=C(Cl)C(=O)N(c2ccc(I)cc2)C1=O)c1ccccc1	TEAD-YAP inh 56
CCC(=O)N1c2ccccc2NC(=O)CC1C (centres undefined)	none
COc1cccc(/C=N/NC(=O)c2cc(Br)ccc2OC(C)C)c1O	TEAD-YAP inh 78
O=C1CC(c2cccc(Cl)c2)Cc2nc(N3CCOCC3)ncc21 (centres undefined)	none
Cc1ccc(C(=O)N2CCCC(C)C2)cc1C (centres undefined)	none
CC[C@@H]1NC(=O)[C@@H]2C[C@H](NC(=O)c3ccccc3OC)CN2C1=O	none
COc1cc(NC(=O)c2csc(-c3ccc(C(N)=O)cc3)n2)cc(OC)c1OC	TEAD-YAP inh 36.4
Cc1cnn(C(=O)c2c(-c3ccccc3)noc2C)c1	none
COc1cccc(C=Nc2ccc3[nH]ncc3c2)c1O	FBW7 activator 6.3
COc1ccc(C(=O)On2c(-c3cccc(Cl)c3)nc3ccccc3c2=O)cc1Br	none
Cc1cc(C(C)(C)C)oc1C(=O)N1CCCC(c2c(S(C)(=O)=O)cnc3ncnn23)C1 (centres undefined)	none
Cc1sc(NC(=O)c2ccco2)c(C(c2cccnc2)N2CCCCC2)c1C (centres undefined)	TEAD-YAP inh 40.5
COc1ccc(C2C(C(=O)Nc3ccc(F)cc3F)c3ccccc3C(=O)N2C2CCCCC2)cc1 (centres undefined)	none
CC1(C(=O)O)NCCc2cc(O)c(O)cc21 (centres undefined)	MITF inh 66.4 (no result: TEAD-YAP inh)
COc1ccc(-c2n[nH]c(=S)n2N)cc1	none
CC(C)n1cnc2c(Nc3ccc(N4CCOCC4)cc3)nc(Nc3ccccn3)nc21	TEAD-YAP inh 32.7
